# Several values for one entry are separate records, joined by “and”; a condition that tells them apart may be missing. Equal values may be shown once. This is part of a sample that, as a whole, favours compounds with a hit. Of some 83,000 tested, about 20% had one in any assay.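 Single-dose data. Exposure time 48 hours. Values below 10 considered active.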 A number with no mark means an inactive call. Activity calls are given as the source filed them.
# System: HL-60(TB) leukemia
# Experiment: NCI-60 one-dose screen, 48 h (100 = growth as untreated, 0 = no growth, -100 = all killed)
smiles,measurement,setting,value
CS(=O)CC(=N\O)/C(CS(C)=O)=N\O (stereo unspecified),growth,10 µM unless noted,101%
CC(=O)/C=C/c1ccc(N(CCO)Cc2ccc(C(C)(C)C)cc2)cc1,growth,10 µM,69.6%
same,growth,100 µM,-55.3% (active)
CC(=O)O[C@H]1C(=O)[C@@]2(C)[C@H]([C@H](OC(=O)c3ccccc3)[C@]3(O)C[C@H](OC(=O)[C@H](O)[C@@H](NC(=O)c4ccccc4)c4ccccc4)C(C)=C1C3(C)C)[C@]1(OC(C)=O)CO[C@@H]1C[C@@H]2O,growth,0.01 µM,-8.36% (active)
same,growth,2.5 µM,-43.6% (active)
same,growth,5 µM,-42.4% (active)
same,growth,10 µM,-12.3% (active) and -35.8% (active)
Cc1c2oc3c(C)ccc(C(=O)N[C@@H]4C(=O)N[C@H](C(C)C)C(=O)N5CCC[C@H]5C(=O)N(C)CC(=O)N(C)[C@@H](C(C)C)C(=O)O[C@H]4C)c3nc-2c(C(=O)N[C@@H]2C(=O)N[C@H](C(C)C)C(=O)N3CCC[C@H]3C(=O)N(C)CC(=O)N(C)[C@@H](C(C)C)C(=O)O[C@H]2C)c(N)c1=O,growth,0.0025 µM,42.6%
same,growth,10 µM,-24.3% (active)
COc1cc(NS(C)(=O)=O)ccc1Nc1c2ccccc2nc2ccccc12,growth,2.5 µM,-0.933% (active)
same,growth,10 µM,-43.9% (active) and -9.61% (active) and -4.58% (active)
CCOC(=O)C(C#N)=C1CCN(C)CC1,growth,10 µM unless noted,113%
CN(C)CCNc1ncc(F)c(-c2cnc3cc(-c4cnn(C)c4)ccn23)n1,growth,0.005 µM,101%
same,growth,30 µM,4.9% (active)
COc1cc(C(=O)NC(=S)NCc2ccncc2)cc(OC)c1OC,growth,10 µM unless noted,89.7%
N#CCCN1C(=O)CCC1C(=O)O (stereo unspecified),growth,10 µM unless noted,85.9%

# — PubChem BioAssay (NCI)
